Results on six compounds are retold here after PubChem BioAssay (NCATS).

Inconclusive results are not listed. Values without a mark were called inactive. The source made the active and inactive calls. Calls come from the whole dose curve; as a rule, active = well fitted curve in the direction sought with a large enough effect; inconclusive = small, poorly fitted or top-dose-only effect, or another doubt; inactive = no such curve, though single readings can be large; an effect the other way counts as inactive or inconclusive.

Assay [1] has as its system W2. Kind of assay: qHTS profiling for inhibitors of Plasmodium falciparum proliferation (AID 504749). Note: nearly all actives have a fitted effect of over 60% in size. Note: potency is the fitted concentration of half-maximal effect. The settings on record: P. falciparum in erythrocytes, SYBR Green DNA, 72 h; series mostly up to 28.7 µM. The essentials:
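P. falciparum-infected erythrocytes (0.3% parasitemia, 2.5% hematocrit final) were exposed to compounds for 72 h at 37 C in 5% CO2, then lysed with SYBR Green buffer overnight at room temperature; parasite DNA fluorescence was normalized to artemisinin and DMSO controls.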
(qHTS replaces the single test concentration by a dilution series.)

Assay [2] has as its system CRL-7250. Kind of assay: Cytotoxic Profiling of Annotated Libraries Using Quantitative High-Throughput Screening (AID 1296008). For max response: % is set by controls: 0 for no effect and ±100 for the full control effect. Note: nearly all actives have a fitted effect of over 60% in size. The settings on record: Five cell lines viability, CellTiter-Glo ATP luminescence, 48-72 h; max response: hits give low values. The essentials: (§1)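 Compounds were pin-transferred onto cells and incubated 48 or 72 hr at 37 degree Celsius, 95% humidity. CellTiter-Glo was added, plates sat 10 min at room temperature, then ATP-coupled luminescence was imaged as the viability read-out.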
In general terms: In ATP-based viability assays light output follows the ATP content of the culture.

The subject of assay [3] is HEK293. The assay is described as above. Conditions: Five cell lines viability, CellTiter-Glo ATP luminescence, 48-72 h; max response: hits give low values. The essentials: as §1
The subject of assay [4] is KB-3-1. Described as above. The settings on record: Five cell lines viability, CellTiter-Glo ATP luminescence, 48-72 h; max response: hits give low values. The method, boiled down:
as §1

The subject of assay [5] is MCC-13. Description: qHTS assay to identify novel small-molecules to repurpose for Merkel cell carcinoma treatment (AID 1296009). Note: nearly all actives have a fitted effect of over 60% in size. The settings on record: MCC and control cell lines, CellTiter-Glo viability, 72 h; series mostly up to 46 µM. The essentials:
(§2)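 Cells exposed to NPC (8-point) and MIPE (11-point) compound dilutions for 72 hr at 37 degree celsius; viability read by CellTiter-Glo luminescence, normalized to no-cell and DMSO in-plate controls.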

Assay [6] concerns MCC-26. The description is as above. The settings on record: MCC and control cell lines, CellTiter-Glo viability, 72 h; series mostly up to 46 µM. The method, boiled down: as §2
Assay [7] concerns MKL-1. The description is as above. Conditions: MCC and control cell lines, CellTiter-Glo viability, 72 h; series mostly up to 46 µM. The method, boiled down:
as §2

In assay [8] the test system is MKL-2. The description is as above. Conditions: MCC and control cell lines, CellTiter-Glo viability, 72 h; series mostly up to 46 µM. The method, boiled down: as §2
Assay [9] relates to UISO. The assay is described as above. The settings on record: MCC and control cell lines, CellTiter-Glo viability, 72 h; series mostly up to 46 µM. The method, boiled down: as §2
The subject of assay [10] is WaGa. The assay is described as above. The settings on record: MCC and control cell lines, CellTiter-Glo viability, 72 h; series mostly up to 46 µM. The method, boiled down: as §2
Assay [11] relates to C33A. Kind of assay: Primary qHTS to identify gynecologic anti-cancer compounds using libraries of approved drugs and bioactive compounds (AID 1345084). Note: % is set by controls: 0 for no effect and ±100 for the full control effect; nearly all actives have a fitted effect of over 55% in size. Conditions: Gynecologic cancer cell panel viability, ATPlite luminescence, 48 h; series mostly up to 57.5 µM. The essentials: (§3)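 ATP-based viability (ATPlite), 1,000 cells/well, 16 h pre-incubation, 48 h compound at 37 C, 5% CO2, 15 min RT before read.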

The test system of assay [12] is CAOV3. The assay is described as above. Conditions: Gynecologic cancer cell panel viability, ATPlite luminescence, 48 h; series mostly up to 57.5 µM. The essentials:
as §3

In assay [13] the test system is CASKI. The assay is described as above. Conditions: Gynecologic cancer cell panel viability, ATPlite luminescence, 48 h; series mostly up to 57.5 µM. The essentials: as §3
Assay [14] deals with Es-2. The assay is described as above. The settings on record: Gynecologic cancer cell panel viability, ATPlite luminescence, 48 h; series mostly up to 57.5 µM. The method, boiled down:
as §3

Assay [15] has as its system HeLa. Described as above. The settings on record: Gynecologic cancer cell panel viability, ATPlite luminescence, 48 h; series mostly up to 57.5 µM. The method, boiled down: as §3
Assay [16] relates to NIH3T3. Description: Cytotoxic Profiling of Annotated Libraries Using Quantitative High-Throughput Screening (AID 1296008). For max response: % is set by controls: 0 for no effect and ±100 for the full control effect. Note: nearly all actives have a fitted effect of over 60% in size. Conditions: Five cell lines viability, CellTiter-Glo ATP luminescence, 48-72 h; max response: hits give low values. The essentials: as §1
Assay [17] deals with HEK293T. Kind of assay: qHTS assay to identify novel small-molecules to repurpose for Merkel cell carcinoma treatment (AID 1296009). Note: nearly all actives have a fitted effect of over 60% in size. The settings on record: MCC and control cell lines, CellTiter-Glo viability, 72 h; at 44.8 µM (top of the series) unless noted. The essentials:
as §2

The test system of assay [18] is HaCat. Description: Cytotoxic Profiling of Annotated Libraries Using Quantitative High-Throughput Screening (AID 1296008). For max response: % is set by controls: 0 for no effect and ±100 for the full control effect. Note: nearly all actives have a fitted effect of over 60% in size. The settings on record: Five cell lines viability, CellTiter-Glo ATP luminescence, 48-72 h; max response: hits give low values. The method, boiled down: as §1

As to `C=C[C@@]1(C)CC(=O)[C@]2(O)[C@@]3(C)[C@@H](O)CCC(C)(C)[C@@H]3[C@H](O)[C@H](OC(C)=O)[C@@]2(C)O1`, the Potency result in assay [1], in assay [5], in [6], in assay [7], in assay [8] and in [9] was “inactive” in each case. Moreover, the Potency entry in assay [10], in [11], in assay [12], in assay [13], in assay [14] and in assay [15] was “inactive” throughout. Moreover, the max response in assay [2] is 2.74%; in [3] it was -3.5%; in assay [4] it was -4.04%.
`COc1ccc(CN(CCN(C)C)c2ncccn2)cc1`: the Potency in assay [1] is 5.36 µM (active). The results for the max response in assay [2], in assay [4] and in assay [16] were 0.19%, -2.44% and -1.92%, respectively. The result in [3] and in assay [17] was inactive. Besides, the Potency result in assay [5], in assay [6], in [7], in assay [8], in assay [9] and in [10] was “inactive” in each case. Further, the Potency result in assay [11], in [12], in [13], in assay [14] and in [15] was “inactive” each time.
For the compound `O=C(c1ccc(F)cc1)C1CCN(CCn2c(=S)[nH]c3ccccc3c2=O)CC1`, the Potency in assay [1] is 2.39 µM (active). Moreover, the max response is -5.62% in [2], -98.9% in [3], 8.09% in [4] and -46.6% in [16]. Further, the Potency entry in [5], in [6], in assay [7], in assay [8], in [11] and in assay [12] was “inactive” throughout. For the same compound, the Potency result in [13], in assay [14] and in assay [15] was “inactive” throughout.
As for `O=S(c1cc(Cl)cc(Cl)c1O)c1cc(Cl)cc(Cl)c1O`, in [2], the outcome was inactive. Also, the max response in assay [3] is -2.46%; in assay [18], -16.1%; in assay [16], 1.36%. For the same compound, the Potency entry in assay [5], in [7], in [8], in assay [9], in assay [11] and in assay [12] was “inactive” in each case. Moreover, the Potency entry in [13], in assay [14] and in assay [15] was “inactive” each time.
Consider `CCC(Cc1c(I)cc(I)c(N)c1I)C(=O)O` (stereo unspecified), for which the compound was called inactive in assay [2], in assay [3] and in [17]. The max response in assay [4] was -8.27%; in assay [16], 2.99%. For the same compound, the Potency entry in assay [5], in assay [6], in assay [7], in [8], in assay [9] and in [10] was “inactive” throughout. In addition, the Potency entry in [11], in [12], in assay [13], in assay [14] and in [15] was “inactive” each time.
For the compound `O=C(O)CCNC(=O)c1ccccc1`, the Potency result in assay [1], in [5], in assay [7], in [8], in assay [9] and in assay [10] was “inactive” throughout. The Potency result in assay [11], in assay [12], in [13], in assay [14] and in assay [15] was “inactive” throughout. For the same compound, the max response in [2] is 4.33%; in assay [4], -6.01%; in assay [16], 0.555%. Besides, the result in [3] and in [17] was inactive.
